High-throughput results from PubChem.
A selection: hits, their analogues and other compounds. The true share with any hit is near 1.2%.
GSH fluor: compound fluorescence on glutathione beads, profiling panel, artefact control, biophysical, 488/530 nm, flow cytometry | GSH beads flow cytometry, compound fluorescence 488/530 nm; stronger effect = higher value | fluorescence (KMESF) at 10 µM | 190,000 tested, 0.25% active; in the data active = fluorescence above about 89;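 also: glutathione beads carrying GST-tagged Bcl family fusion proteins plus one bare bead set; values are compound well signal with DMSO vehicle wells as background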
Avidin bead fluor: green autofluorescence of compounds with avidin beads – biophysical, 488/530 nm, flow cytometry, artefact control, profiling panel; fluorescence (KMESF) at 10 µM; compound fluorescence 488/530 nm; stronger effect = higher value; 220,000 tested, 0.38% active; in the data active = fluorescence above about 47
RGS8-Gao reg: RGS8-Galphao binding modulators, primary screen, biochemical, multiplexed bead flow cytometry. Guanine nucleotide-binding protein G(o) subunit alpha (Homo sapiens), P09471. actives lie on both sides. response (percent of control binding), % at 10 µM. 220,000 tested, 0.34% active; in the data active = response below about 60% or above about 140%; inactive = in between;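 also: Galphao activated as the GDP aluminium fluoride complex binding bead-coupled RGS8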
RGS4-Gao reg: modulators of RGS4 binding to Galphao, primary screen, biochemical, multiplexed bead flow cytometry; actives lie on both sides; binding response (% of control), % at 10 µM; 220,000 tested, 0.33% active; AID 1415, 2008; in the data active = binding response below about 49% or above about 150%; inactive = in between;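 also: fluorescent Galphao activated with aluminum fluoride binding bead-coupled RGS4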
RGS7-Gao reg: RGS7-Galphao binding modulators, primary screen, biochemical, multiplexed bead flow cytometry; Guanine nucleotide-binding protein G(o) subunit alpha (Homo sapiens), P09471; actives lie on both sides; binding response (% of control), % at 10 µM; 220,000 tested, 0.35% active; AID 1439, 2008; in the data active = binding response below about 49% or above about 150%; inconclusive = no clear call, values can overlap the other calls; inactive = in between;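 also: fluorescent Galphao held in activated GDP-AlF4 state binding bead-coupled RGS7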
RGS16-Gao: modulators of RGS16 binding to Galphao, primary screen, biochemical, human proteins, multiplexed bead flow cytometry; bead-based flow cytometry RGS16-Galphao binding, fluorescence; actives lie on both sides; 220,000 tested, 0.38% active; binding response (% of control), % at 10 µM; Regulator of G-protein signaling 16 (Homo sapiens) + Guanine nucleotide-binding protein …; call rule not given here;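 also: Galphao activated by GDP with aluminum fluoride before binding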
Target sequence (O15492 whole entry, looked up): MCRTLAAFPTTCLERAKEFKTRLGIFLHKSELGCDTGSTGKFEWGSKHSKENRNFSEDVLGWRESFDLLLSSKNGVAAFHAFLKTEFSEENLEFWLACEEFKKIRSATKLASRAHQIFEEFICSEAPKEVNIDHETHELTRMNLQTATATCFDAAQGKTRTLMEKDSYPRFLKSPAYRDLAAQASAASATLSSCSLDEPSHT
Target sequence (P09471 whole entry, looked up): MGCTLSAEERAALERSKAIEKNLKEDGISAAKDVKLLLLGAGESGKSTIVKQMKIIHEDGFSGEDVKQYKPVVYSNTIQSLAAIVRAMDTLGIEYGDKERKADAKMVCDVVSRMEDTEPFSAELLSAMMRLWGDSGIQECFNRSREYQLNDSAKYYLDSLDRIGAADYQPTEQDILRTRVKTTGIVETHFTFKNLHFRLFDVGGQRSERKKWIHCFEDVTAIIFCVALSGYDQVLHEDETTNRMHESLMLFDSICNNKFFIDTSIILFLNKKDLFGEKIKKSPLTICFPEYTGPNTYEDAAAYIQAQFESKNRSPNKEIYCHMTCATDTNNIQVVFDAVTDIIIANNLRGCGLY
Active calls of the source: *; u = inconclusive; x = no result given; [ ] = another dose, or the depositor's remark.

SMILES	GSH fluor	Avidin bead fluor	RGS8-Gao reg	RGS4-Gao reg	RGS7-Gao reg	RGS16-Gao
COc1cc(C(=O)COC(=O)CNC(=O)C2CCCCC2)cc(OC)c1OC	15	53*	102.3	103.0	107.0	101.3
CC(C)[C@H](NC(N)=O)C(=O)Nc1cccc(S(=O)(=O)N2CCOCC2)c1	21	9	96.2	96.1	93.3	103.0
COc1ccc2nc(/C=N/NC(=O)[C@H](C)NC(=O)OC(C)(C)C)ccc2c1	4	10	92.8	94.9	95.4	73.2
CCC(C(=O)N1CCN(c2ccccn2)CC1)n1nc(C)n2c(cc3occc32)c1=O (stereo unspecified)	27	39	99.9	101.7	100.0	101.4
CCOC(=O)C(=O)Nc1ccccc1C(=O)OC	23	12	101.4	98.1	94.0	108.5
CC(C)CNC(=O)c1ccccc1NC(=O)c1ccc(CN2CCOCC2)cc1	19	48*	101.6	97.3	102.4	101.5
CC(C)Nc1c(N)c(=O)oc2ccccc12	253*	7	100.3	98.9	104.1	97.5
CCOc1ccc(-c2nnc(-c3ccccc3)o2)cc1	16	5	99.2	95.6	94.5	94.7
O=C(CN1CCN(c2ccccn2)CC1)Nc1ccc(OCc2ccccc2)cc1	21	63*	101.5	105.3	119.6	109.9
Cc1ccc(NC(=O)C(C)N=C2NS(=O)(=O)c3ccccc32)cc1F (stereo unspecified)	x	9	101.6	97.0	u	95.9
Cc1oc2c(O)c(O)ccc2c(=O)c1-c1cnn(-c2ccccc2)c1	4	11	66.7	42.5*	46.4*	35.2
CCOC(=O)c1nn(-c2ccccc2)c(=O)cc1SC(C)CC (stereo unspecified)	32	100*	101.4	110.2	143.7	103.0
O=c1c2ccccc2nc(SCc2nc(-c3ccccc3)no2)n1-c1ccc(F)cc1	22	10	106.7	104.7	105.3	111.0
CCCC(=O)OCC(=O)Nc1cc(C(C)(C)C)nn1-c1ccccc1	91*	14	103.0	118.3	112.5	117.6
CC(=O)c1c(C)oc2ccc(NS(=O)(=O)c3cccs3)cc12	13	122*	68.9	82.3	76.4	4.7
COc1ccc(-c2nnc(N(C)C(=O)C3CCCO3)s2)cc1 (stereo unspecified)	22	20	104.4	104.2	104.5	110.6
O=C(NCC(=O)N(c1cccnc1)C(C(=O)NC1CCCC1)c1ccco1)c1cccs1 (stereo unspecified)	28	57*	101.1	104.9	113.1	100.6
Cc1c(-c2n[nH]c(=S)n2-c2ccc(C(F)(F)F)cc2)nnn1-c1ccccc1	9	3	97.0	101.2	101.4	103.0
O=C(O)COc1ccccc1/C=N/NC(=O)c1cccc(S(=O)(=O)Nc2cccc(Cl)c2)c1	64	26	102.6	101.0	100.1	106.6
N#C/C(=C\c1ccc(O)c(O)c1)S(=O)(=O)c1ccccc1	28	x	154.9*[activator]	223.3*[activator]	203.3*[activator]	259.4*[activator]
Cc1ccc(S(=O)(=O)N2CCC(=O)N(CCO)CC2)cc1	19	10	100.7	97.2	101.9	103.2
CC(=O)Nc1ccc(OCC(O)Cn2nc(C)c(C(C)=O)c2C)cc1 (stereo unspecified)	24	73*	97.9	107.8	148.7	102.9
Cc1cccc(OCC(O)CN2CC3(C)CC2CC(C)(C)C3)c1 (stereo unspecified)	9	4	106.4	101.2	97.7	119.0
Cc1ccc(NC(=O)c2ccc(NCc3ccco3)c([N+](=O)[O-])c2)cc1Cl	8	12	101.0	101.3	101.3	100.9
Cn1c(Cc2ccccc2)nnc1SCC(=O)Nc1ccc2c(c1)OCCO2	255*	8	100.4	96.8	97.2	100.4
CSc1ccc(N2C(=O)NC3(CCCCC3)C2=O)cc1	34	6	101.9	96.2	94.6	95.2
O=C(COC(=O)c1ccc(S(=O)(=O)NCc2ccco2)cc1)NC1CCCCC1	268*	6	100.4	96.2	94.3	104.0
CC(=O)Oc1ccc2oc(C)c(C(=O)N3CCOCC3)c2c1	21	25	98.6	96.3	95.1	97.3
